Measurements taken from the supplement of paper PMC11417369.
± gives the standard deviation of the averaged measurements. In all, about 25,000 sequences were measured (“ln(normalized median fluorescence intensity)”: median about 10, highest 2% from about 12 on). Shown is part of a subset that was picked to be rich in the highest values.

test system: PfAP2-G AP2 domain (GST-tagged); experiment: gcPBM binding intensity (ln(normalized median fluorescence intensity)); higher = stronger DNA binding
Summary of the method: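 GST-tagged P. falciparum DNA-binding domains produced in E. coli were incubated for 1 h on an Agilent 4 × 180k array of primer-extended double-stranded 36-bp intergenic genomic probes with negative controls. Binding intensity is the highest Masliner-normalised natural-log median intensity across replicate spots of either probe orientation, with bound protein detected by Alexa488 anti-GST antibody at 488 nm.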

Row | Sequence | gcPBM binding intensity (ln)
1 | TATATTTTTATTGAACGTACAAAAAGTCGAAAACAG [XGTACX_site3967] | 11.4 ± 0.74
2 | TATATTAACAAAATGGTGCAATAATTTCTATATTAT [GTGCAC_site9857] | 10.1 ± 0.22
3 | ACAATAAAGAAGTGTACACATATATCAATAAAAAAA [CACACA_site5228] | 11.6 ± 0.95
4 | TATAAATTTTTATTTACATGCAGTTATTATTTCCAT [TGCATGCA_site41] | 10 ± 0.18
5 | TTATATTTAGTATATGCACACTTTATGTTTGTTATT [CACACA_site5163] | 9.955 ± 0.035
6 | ATTAAATCATATGAATGTACGGATATATATATTTCC [XGTACX_site8650] | 10.7 ± 0.48
7 | TCATCATGTATGTACACACATACATATATTATGTAC [CACACA_site1386] | 11.7 ± 0.8
8 | TAATTGTACGCCAATACACACAGAATTATAATGTAG [CACACA_site6201] | 11.5 ± 1
9 | TGAAAAGAAAACACATGTACAAATATATAAATATAA [XGTACX_site6098] | 10.8 ± 0.35
10 | TAAAATATATTTTTCTGTACACAAAAATATATTAAA [XGTACX_site2813] | 11.5 ± 0.96
11 | TATACAAAATATTTTACACACACATATATATACATA [CACACA_site2616] | 10.01 ± 0.057
12 | AAATAAGAAAAAGCGCGTACACATAACATTTTTATA [XGTACX_site8807] | 11.7 ± 0.93
13 | GATATATGTATAATAACGCACACTACAAAAATAAAA [CACACA_site2100] | 10.3 ± 0.33
14 | AGACATTAATGAAGGTGTACATATATTTGACAGAAT [XGTACX_site655] | 11.6 ± 1
15 | CTTTATATATAGTGTACACATTAAACAAATCTCAAT [CACACA_site5845] | 11.6 ± 1
16 | AATAAATAAATAAATAAAACAAAGGGATTACATACA [TGCATGCA_negctrl_site513] | 9.84 ± 0.11
17 | AAAAAAAAATGTCATGGTACACAATTTTTTCTTTTT [XGTACX_site4505] | 11 ± 0.56
18 | GCTTTTAAAATAATTGGTACACATGTATAAATTCAA [XGTACX_site2327] | 11.1 ± 0.69
19 | AATTTCATTTTTAGAAGTACATTTATATTAAAAATC [XGTACX_site2888] | 11.2 ± 0.95
20 | TTTATATACAAAAATGCACACGAAAAGTAATATATA [CACACA_site9387] | 10.28 ± 0.049
21 | ATATATATACTGTGTACACAAATATATATTATATAT [CACACA_site6104] | 11.6 ± 0.84
22 | CATATTTTGAACTTCACACATATATATATATATATA [CACACA_site4228] | 10.3 ± 0.54
23 | GTATATATGTATATGTGTACACATATTCTTAACTCA [XGTACX_site309] | 11.6 ± 0.89

Row | Sequence | gcPBM binding intensity (ln)
24 | AATAGCCCATATGGAATACACACTGAAAATAAAAAA [CACACA_site3373] | 10.3 ± 0.26
25 | ATATATATATATATATGTACGTAAACAAAAATTTAT [XGTACX_site6780] | 11.4 ± 0.91
26 | TTTATTATTATATTATTTTAATTTTTCTTTAGTACA [GTGCAC_negctrl_site392] | 10.29 ± 0.099
27 | TAAATATTTTTTTAGACACACATATATCTATGATAT [CACACA_site1107] | 9.705 ± 0.049
28 | AACAGATAAAAGGGTACACACATATATACATGTACA [CACACA_site225] | 11.6 ± 0.88
29 | AACACCAATTCATATGCACACACATCTGCATATTAT [CACACA_site8523] | 10.12 ± 0.078
30 | TATTGTATCCTTAATGCATGCACCAAATAAAAAAAG [TGCATGCA_site541] | 10.5 ± 0.54
31 | TATTTTTTTTTTTTTTTTTTTACCTTTCCACTCAAA [CACACA_negctrl_site1454] | 9.84 ± 0.34
32 | ATATCGAAAATTTGGTGTACATTTTTATTTGTTCAA [XGTACX_site3094] | 11.5 ± 0.93
33 | TATATAATATATTTATGTACGTATTTAAAAATTTAT [XGTACX_site160] | 11.6 ± 0.98
34 | AAAAAAAAAAAGAAGGGTACATATTATATATAATAT [XGTACX_site6204] | 11.2 ± 0.76
35 | TTTCATTTAGCTTTTACACACTATATATTATTGATT [CACACA_site16] | 9.82 ± 0.11
36 | GAAATGTACAAATACGTACACACATATATATATATA [CACACA_site1541] | 11.6 ± 0.99
37 | TCTTTAAATTTCTCAACACACAGTTATAAAAAATAA [CACACA_site2856] | 9.8 ± 0.085
38 | AATAAAAGTTCACCTGTACACACATATATATATGTA [CACACA_site8500] | 11.3 ± 0.76
39 | ATTAAAAAAAAAAAAAAAAAACAAAAAAAAAAAAAA [CACACA_negctrl_site1187] | 9.62
40 | TATAATAAAATATTTTGTACGTATATTTTAATATTT [XGTACX_site2582] | 11.2 ± 0.72
41 | CTTAAATTGAAATGTTGTACAAAGTAAAAACAATGA [XGTACX_site2123] | 11.2 ± 0.86
42 | TTTTTTTTTTTTTTTTGTACTTATAAAAAATTTTTT [XGTACX_site1249] | 11.1 ± 0.88
43 | TATAAAAATATATTTACACACTATAAATATCGAAAG [CACACA_site6896] | 9.96 ± 0.18
44 | AAATTGTAGCACCAAGCATGCTAAAAGGACATATGA [TGCATGCA_site717] | 10.8 ± 0.34
45 | TATAAATACATACGTACACACAAATATTAAAATATA [CACACA_site5129] | 11.5 ± 0.87
46 | TAGTATTATTTTTTTTGTACATATAAATGTAAAATA [XGTACX_site5282] | 11 ± 0.71

Row | Sequence | gcPBM binding intensity (ln)
47 | AAATAAAATTTTTGTTGTACTTATTTTTAGTATACT [XGTACX_site4254] | 11.5 ± 0.81
48 | AAGGATATAAAAAAACGTACGTACGATAATATAATT [XGTACX_site1292] | 11.6 ± 0.91
49 | ACGGATTAAAAAATGTGTACGCACAAAAAAAAAAAT [XGTACX_site8259] | 11.7 ± 0.97
50 | AATTAGATGGATAAATGTACATAATGTGAATATATT [XGTACX_site86] | 11 ± 0.4
51 | AAGATAAAATGATGCACACAAAAGGGTGTAATATAT [CACACA_site1706] | 10.13 ± 0.049
52 | AAAAAAAAAATTAAAAGTACAGAAAATAAATAAATA [XGTACX_site7470] | 11.4 ± 0.82
53 | ATGTATATATATATATGTACTAATTAGTAGTTTACG [XGTACX_site6272] | 11.1 ± 0.71
54 | TATAAATATATTTATACACACATTAGTGTATACATG [CACACA_site7397] | 10.2 ± 0.11
55 | AAAAAAATATAAATACGTACATATATATATATATAT [XGTACX_site432] | 11.5 ± 0.98
56 | CTTCTTGTAAAATTTGCATGTAATTAAAAGAGAATG [TGCATGCA_site484] | 10.2 ± 0.3
57 | ATATATGTATATATGTACATGAATATATAAAGAAAA [CACACA_negctrl_site315] | 11.1 ± 0.67
58 | TGACTTTGTTGAATTTGTCCTCTTAACTCATAATAT [GTGCAC_negctrl_site217] | 10.6 ± 0.48
59 | ATTTTTTCTGTCTTAATTGGACCCACTGCAAATGGG [CACACA_negctrl_site1158] | 10.9 ± 0.54
60 | AAAAAAAAAAAAAGTACACACTTTTGCGTACAAGTA [CACACA_site5672] | 11.9 ± 0.83
61 | AATTTATGTTTTAAAAGTACTTTTCTAATTTATAAA [XGTACX_site1593] | 11.1 ± 0.72
62 | TTTATTTATTACTAAAGTACTAAATCATATTATTAT [XGTACX_site2574] | 10.6 ± 0.54
63 | TAAAATTTTGTTTGTTGTACTTATTTTCGTGTCAAC [XGTACX_site8277] | 11.6 ± 1
64 | AAAATTATATATTATAGTACATAAAATTTTGATATA [XGTACX_site994] | 10.9 ± 0.56
65 | TATTAAAAGGTGAGTACACACATATATGTGTATATA [CACACA_site7070] | 11.4 ± 0.83
66 | TCCCACTGTTATATTGAAAAAAAAAAAAAAAAAAAA [TGCATGCA_negctrl_site288] | 9.82 ± 0.5
67 | TTGTTAATATATATATGTACTTATTTATTTATTTAT [XGTACX_site2274] | 11.4 ± 0.93
68 | TTAAAAAAAAAAAGGTGTACTATAATTTAATATCAC [XGTACX_site6316] | 11.6 ± 1.1
69 | AATTTTGTTAAAAGGACACACAATTCAATATATTAA [CACACA_site647] | 11.1 ± 0.73

Row | Sequence | gcPBM binding intensity (ln)
70 | CATATACACGAACACACACACATATATATATATATA [CACACA_site4437] | 10.5 ± 0.68
71 | TTATTTATTTTTATATGTACACAAAAAAAAAAAAAA [XGTACX_site1459] | 11.5 ± 1.1
72 | ACTATTTTCTTCAAAACATGCACCACATAAACATAA [TGCATGCA_site200] | 10.6 ± 0.51
73 | ATATGTTACTTTACATAAAGAAGAAGAAGAAGAAAA [CACACA_negctrl_site985] | 9.805 ± 0.064
74 | AATGGAAATTTTTCTTGTACACATATATGACATGTT [XGTACX_site1691] | 11.3 ± 0.86
75 | TGTTGTATTTTTACAACACACATTTAATCCATTTAA [CACACA_site1507] | 10 ± 0.27
76 | TTATTTATATTTTTTTGTACACATATTGTATACATA [XGTACX_site1178] | 11.5 ± 0.86
77 | ATATTTAAAGAATAAGTGCAAAATGTAATTAATTTT [GTGCAC_site9901] | 10.065 ± 0.007
78 | GTATATTTCTTTAAATGTACACATTTTTTTAAAGAG [XGTACX_site1225] | 11.4 ± 0.98
79 | TAAAAATGGGAGGGGTGTACTACACAATAAAATTAT [XGTACX_site5641] | 11.6 ± 0.95
80 | CTTTAAAACCGGTACTGTACACATAGTATTATTATC [XGTACX_site2602] | 11.6 ± 0.8
81 | AAAAAAAATAATAATACACACAATATGATATGTACA [CACACA_site850] | 10.4 ± 0.17
82 | AAACAAAAGGAAAACATATATATATTAAATGTATAT [CACACA_negctrl_site1663] | 9.64 ± 0.33
83 | ATATGAAATATATGTAGTACACATAATTAAAAGTAG [XGTACX_site6490] | 11.7 ± 0.86
84 | TAATGGTGTTCATGTGGTACACTTTATAAATTGGCA [XGTACX_site729] | 11.7 ± 1.1
85 | GAATATATATTCATATGTACACAATTTATGTATTAT [XGTACX_site4719] | 11.4 ± 0.79
86 | CAGTTATTTTAATGTGGTACACAATTTTAAAATTAT [XGTACX_site8571] | 11.5 ± 0.93
87 | GTTTGGTGGTGTTTTGGTACGTACGGGGGTGTATGT [XGTACX_site1211] | 11.7 ± 0.85
88 | TTTTGTTTTGTTTTGTTTTGTTTTGTTTTATTTTAT [GTGCAC_negctrl_site383] | 9.86 ± 0.27
89 | AAGTATAAAAAAAGGCGTACAAAAAAAAAAAAAAAA [XGTACX_site7309] | 11.7 ± 0.9
